Source: PubChem BioAssay (NCI)
Compounds without any hit were thinned out: in the full panel of roughly 83,000, 20% have a hit.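 96-well plates, one dose, 48 hours. Percent growth reported; active if below 10.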 Unmarked numbers belong to inactive results. Calls of active or inactive are those of the source.

How the values were obtained:
Assay in all cases: NCI-60 one-dose screen, 48 h (100 = growth as untreated, 0 = no growth, -100 = all killed)
Conditions in all cases: 10 µM unless noted
[1] = system: HCT-15 colon
[2] = system: HT29 colon
[3] = system: SNB-75 CNS
[4] = system: SNB-19 CNS
[5] = system: U251 CNS
[6] = system: PC-3 prostate
[7] = system: SK-MEL-5 melanoma
[8] = system: UACC-62 melanoma
[9] = system: LOX IMVI melanoma
[10] = system: SK-MEL-28 melanoma
[11] = system: SK-MEL-2 melanoma
[12] = system: EKVX NSCLC
[13] = system: SN12C renal
[14] = system: UO-31 renal
[15] = system: TK-10 renal
[16] = system: ACHN renal
[17] = system: CAKI-1 renal
[18] = system: A498 renal
[19] = system: CCRF-CEM leukemia
[20] = system: MOLT-4 leukemia

Row | Compound | growth [1] | growth [2] | growth [3] | growth [4] | growth [5] | growth [6] | growth [7] | growth [8] | growth [9] | growth [10] | growth [11] | growth [12] | growth [13] | growth [14] | growth [15] | growth [16] | growth [17] | growth [18] | growth [19] | growth [20]
1 | COc1ccc(Cc2nnc(Nc3nc4ccccc4s3)s2)cc1 | 92.4% | 110% | 92.2% | 94.2% | 98.2% | 108% | 96.5% | 89.6% | 96.4% | 92.3% | 107% | 96.1% | 94.2% | 81.2% | 103% | 97.2% | 96.1% | 97.8% | 97.7% | 105%
2 | CC(C)c1ccc(-n2c(=S)[nH]c3sc4c(c3c2=O)CCC(=O)C4)cc1 | 45.9% | 109% | 41.6% | 26.4% | 11.8% | 7.63% (active) | 27.9% | 24.5% | 43.3% | 75.7% | 91.4% | 47% | 50.8% | 46.9% | 106% | 82% | 74.2% | 112% | 18.2% | 75.7%
3 | CN(C)c1ccc(/C=C/C(=O)c2ccc(Nc3nc(Nc4ccc(F)cc4)nc(Nc4ccc(Cl)cc4)n3)cc2)cc1 | 57% | 60.7% | 76.9% | 92.7% | 67.9% | 57.2% | 50.2% | 75.2% | 75.6% | 74.3% | 52.6% | 67.2% | 101% | 59.2% | 97.9% | 75.3% | 70.9% | 83.4% | 4.13% (active) | -3.06% (active)
4 | COc1ccc(C2CC(c3ccc4c(c3)OCO4)=Nc3c(N)ncnc3N2)cc1 (stereo not given) | 94.3% | 106% | 86.6% | 88.8% | 101% | 98.6% | 87.8% | 90.3% | 101% | 112% | 72.6% | 119% | 111% | 89.4% | 118% | 101% | 120% | 94.4% | 3.41% (active) | 91.9%
5 | CN(CCC#N)c1ccc(/C=C2\NC(=O)NC2=O)cc1 | 104% | 82.4% | 102% | 102% | 112% | 94.8% | 102% | 91.1% | 87.9% | 109% | 100% | 79.3% | 98.6% | 84.4% | 93.5% | 97.9% | 82.8% | 89.3% | 107% | 92%
6 | O=C1Nc2ccccc2/C1=C/c1cn(C[C@@H](O)Cn2c3ccccc3c(=O)c3ccccc32)c2ccccc12 | 73.9% | 77.8% | 63.6% | 73.1% | 75.2% | 51.1% | 67.1% | 69.2% | 69.1% | 95.4% | 79.9% | 73.1% | 73.7% | 30.4% | 90.6% | 65.5% | 74.2% | 91.1% | 70.5% | 62.6%
7 | CCOC(=O)c1c2c(n3ccccc13)C(=O)c1ncccc1C2=O | 22.4% | 47.6% | 34.3% | 16.5% | 0.0106% (active) | 19.9% | -17.8% (active) | -25.8% (active) | 0.56% (active) | 28.9% | 65.6% | 40.4% | 10.3% | 1.86% (active) | 38.4% | 7.49% (active) | 9.11% (active) | 30.7% | 32.1% | 31.9%
8 | COC(c1ccc2ccccc2c1)C(C)C(F)F (stereo not given) | 112% | 98.2% | 95.9% | 101% | 102% | 96.6% | 112% | 93.4% | 101% | 96.3% | 97.8% | 100% | 98.2% | 90.6% | 86.4% | 100% | 95.9% | 99.7% | 62.2% | 99.3%
9 | C=C(C)[C@@H]1CC[C@]2(CO)CC[C@]3(C)[C@H](CC[C@@H]4[C@@]5(C)CCC(NCCc6ccc(O)cc6)C(C)(C)[C@@H]5CC[C@]43C)[C@@H]12 (stereo not given in full) | -92.8% (active) | -87.9% (active) | -86.7% (active) | -82.1% (active) | -94.2% (active) | -84.2% (active) | -95.4% (active) | -89.3% (active) | -96.8% (active) | -88.8% (active) | -85% (active) | -52.1% (active) | -88.9% (active) | -96.9% (active) | -94.5% (active) | -100% (active) | -58.5% (active) | 6.99% (active) | -41.3% (active) | -43.8% (active)
10 | NNC(=S)N/N=C/c1ccccn1 | 26.7% | 36% | 59.6% | 48.3% | 28.4% | 32.9% | 30.2% | 20.7% | 13.2% | 56.3% | 59.6% | 31.6% | 30% | 14.7% | 46.9% | 17% | 14.2% | 70.4% | 12% | 12%
11 | COc1ccc(Cn2cc(C(=O)N=Nc3c(O)[nH]c4c(Cl)cccc34)nn2)cc1 | 107% | 97% | 82.1% | 93.6% | 102% | 96.7% | 101% | 102% | 93.7% | 115% | 93.2% | 102% | 95.8% | 93.5% | 106% | 111% | 94.4% | 93.8% | 106% | 84.8%
12 | N#Cc1nc(-c2ccc(F)cc2)oc1S(=O)(=O)N1CCN(c2ccc(F)cc2)CC1 | 14% | 65.9% | 87.6% | 96.9% | 86.7% | 92% | 93.1% | 90.6% | 10.3% | 104% | 90.9% | 113% | 85% | 81.2% | 86% | 77.5% | 100% | 113% | 4.6% (active) | 1.8% (active)
13 | N#CCC1=NC(c2cccs2)=Nc2ccccc2S1 | 109% | 89.5% | 94% | 87.9% | 87.7% | 71.1% | 93.8% | 70.1% | 99.1% | 88.4% | 96.9% | 105% | 86.6% | 79.1% | 117% | 98.2% | 95.6% | 90.9% | 90.8% | 92.5%
14 | Cc1ncc(C(=O)Nc2ccc(CN3CCN(C)CC3)c(C(F)(F)F)c2)cc1C#Cc1cnc(N)c2cnccc12 | 6.59% (active) | -43.1% (active) | -90.6% (active) | 23.1% | -20.7% (active) | 41.7% | -20.8% (active) | -65.2% (active) | -90.1% (active) | -0.469% (active) | -85.3% (active) | 21.5% | 11.7% | -30.1% (active) | -22.6% (active) | -21.6% (active) | -91.5% (active) | -90.5% (active) | 10.3% | 13%
15 | N=C(N)SCc1cccc2c(CSC(=N)N)cccc12 | 108% | 108% | 91.7% | 93.5% | 89.2% | 97.4% | 109% | 96.6% | 97.7% | 109% | 106% | 107% | 94% | 84.9% | 106% | 108% | 94.4% | 87.2% | 119% | 119%
